Assay results from PubChem BioAssay AID2534 (National Center for Advancing Translational Sciences (NCATS), 2010).
Inconclusive results are not listed. Activity calls are given as the source filed them. The call rests on the fitted dose curve; in most records, active means well fitted curve in the direction sought with a large enough effect; inconclusive means small, poorly fitted or top-dose-only effect, or effect the other way, or another doubt; inactive means no such curve, though single readings can be large or run the other way.

molecular target: Pyruvate kinase PKLR (Homo sapiens) (UniProt P30613); assay: Secondary Concentration-Response Assay for Activators of Human Reticulocyte Pyruvate Kinase: for Probe SAR; conditions: purified hPK-R, ATP production, Kinase-Glo luminescence; series mostly up to 57.5 µM; activity change, negative = inhibition: at the top concentration
Sequence (P30613 whole entry, looked up): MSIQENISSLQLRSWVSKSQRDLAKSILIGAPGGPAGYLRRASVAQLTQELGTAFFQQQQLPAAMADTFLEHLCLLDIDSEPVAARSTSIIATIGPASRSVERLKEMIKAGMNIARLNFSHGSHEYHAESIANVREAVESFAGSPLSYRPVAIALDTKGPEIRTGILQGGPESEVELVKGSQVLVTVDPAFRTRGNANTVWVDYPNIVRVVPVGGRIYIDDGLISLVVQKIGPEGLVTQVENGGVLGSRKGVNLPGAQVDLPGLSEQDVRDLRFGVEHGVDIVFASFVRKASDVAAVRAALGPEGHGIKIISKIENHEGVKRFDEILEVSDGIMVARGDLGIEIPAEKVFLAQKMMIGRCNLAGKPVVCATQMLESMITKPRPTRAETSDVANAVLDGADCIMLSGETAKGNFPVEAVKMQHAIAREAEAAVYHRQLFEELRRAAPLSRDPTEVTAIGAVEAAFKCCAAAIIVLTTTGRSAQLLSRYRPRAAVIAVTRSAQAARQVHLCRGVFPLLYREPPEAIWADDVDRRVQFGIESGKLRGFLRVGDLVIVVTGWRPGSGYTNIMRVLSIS
From the text: NIH Chemical Genomics Center [NCGC]
Wael M. Rabeh, Lyudmila Nedyalkova and Hee-Wan Park [Structural Genomics Consortium, 100 College St. Toronto, Ontario, Canada]
Human pyruvate kinase reticulocyte (hPK-R) enzyme was supplied as a highly purified (>95% pure) preparation from Structural Genomics Consortium in Toronto (Ontario, Canada) and assayed for its ability to generate ATP from ADP using phosphoenolpyruvate (PEP) as a substrate. ATP generation was detected in a coupled reaction by luciferase-mediated luminescence, an ATP-dependent process. Pyruvate kinase substrates, PEP and ADP, were present in the assay at Km and approximately 10-fold below Km respectively. The enzyme was assayed at an intermediate level of activity to screen for both inhibitors and activators.
NCGC Assay Protocol Summary for R-isoform
Three uL of substrate mix (at r.t.) in assay buffer (50 mM Imidazole pH7.2, 50 mM KCl, 7 mM MgCl2, 0.01% Tween 20, 0.05% BSA) was dispensed into white solid bottom 1,536 well microtiter plates so that the final concentrations of substrates in the assay were 0.1 mM ADP and 0.5 mM PEP. 23 nL of compound were delivered by a pin tool and 1 uL of enzyme mix (final concentration of 0.1 nM) in assay buffer (4 degree Celsius) was added. Plates were incubated at room temperature for 1 hour. Two uL of detection mix (Kinase-Glo, Promega; at 4 degree Celsius protected from light) was added and luminescence read by a ViewLux (Perkin Elmer) at 1 second exposure/plate. Data were normalized to the uninhibited (row 31). Additionally, a no enzyme and 5-fold enzyme control was dispensed in row 32, split equally between the two conditions.

Activity change, negative = inhibition, inactive:
O=C1CCc2cc(S(=O)(=O)Nc3ccc4c(c3)OCCO4)ccc2N1 12.4%
Cc1ccc(C)c(OC2=NS(=O)(=O)c3ccccc32)c1 -0.194%
O=C1c2ccccc2C(=O)N1c1cccc2ccncc12 11.9%
O=C1CCc2cc(Cl)c(S(=O)(=O)Nc3ccc(Cl)c(Cl)c3)cc2N1 -1.27%
O=C1CCc2cc(S(=O)(=O)Nc3cccc(B(O)O)c3)ccc2N1 -0.773%
COc1cccc(NS(=O)(=O)c2ccc3c(c2)CCC(=O)N3)c1 11%
Cc1ccccc1NS(=O)(=O)c1ccc2c(c1)CCC(=O)N2 12.2%
O=C1CCc2cc(S(=O)(=O)Nc3ccncc3)ccc2N1 3.56%
O=C1c2ccccc2C(=O)N1c1ccncc1 4.7%
Cc1ccc(Cl)cc1NS(=O)(=O)c1cc2c(cc1F)NC(=O)CC2 -16.4%
O=C1c2ccccc2C(=O)N1c1ccccn1 3.08%
O=C1c2ccccc2C(=O)N1c1cccc2cnccc12 4.76%
O=C1CCc2cc(S(=O)(=O)Nc3ccc4ccccc4c3)ccc2N1 3.45%
O=C1CCc2cc(S(=O)(=O)Nc3ccc(Cl)cc3)ccc2N1 5.94%
O=C1CCc2cc(S(=O)(=O)Nc3cccc(Br)c3)ccc2N1 -3.86%
O=C1CCc2cc(S(=O)(=O)Nc3ccc(Cl)c(Cl)c3)c(F)cc2N1 2.57%
O=C1CCc2cc(S(=O)(=O)Nc3cccc(C(F)(F)F)c3)ccc2N1 1.1%
Nc1cccc(S(=O)(=O)N2CCCN(S(=O)(=O)c3ccc4c(c3)OCCO4)CC2)c1 20.9%
COc1cc(N2C(=O)c3ccccc3C2=O)c2ncccc2c1 9.59%
Cc1cc(NS(=O)(=O)c2ccc3c(c2)CCC(=O)N3)ccc1F -2.63%
O=C1c2ccccc2C(=O)N1c1cccc(Cl)c1 3.13%
Cc1cc(N2C(=O)c3ccccc3C2=O)n[nH]1 -9.57%
O=C1CCc2cc(S(=O)(=O)Nc3cc(F)cc(Cl)c3)c(F)cc2N1 -1.27%
Cc1c(Cl)cccc1NS(=O)(=O)c1cc2c(cc1F)NC(=O)CC2 -6.02%
Cc1ccc(C)c(SC2=NS(=O)(=O)c3cc(C(=O)NCc4ccccc4)ccc32)c1 -68.1%
COc1ccccc1NS(=O)(=O)c1ccc2c(c1)CCC(=O)N2 3.88%
O=C1c2ccccc2C(=O)N1c1cccc2cccnc12 5.04%
O=C1CCc2cc(S(=O)(=O)Nc3ccc(F)cc3)ccc2N1 0.814%
O=C1CCc2cc(S(=O)(=O)Nc3ccccc3F)ccc2N1 -5.2%
O=C1CCc2cc([S+](=O)([O-])Nc3ccc(N[S+](=O)([O-])c4ccc5c(c4)CCC(=O)N5)cc3)ccc2N1 5.29%
Cc1ccc(NS(=O)(=O)c2cc3c(cc2F)NC(=O)CC3)cc1Cl 0.0219%
CN(C)c1cccc(S(=O)(=O)N2CCCN(S(=O)(=O)c3ccc4c(c3)OCCO4)CC2)c1 18.2%
O=C1c2ccccc2C(=O)N1c1noc2ccccc12 -7.43%
O=C1c2ccccc2C(=O)N1Cc1ccncc1 9.02%
Cc1ccc(N2C(=O)c3ccccc3C2=O)c(C)c1 3.05%
Cc1ccc(NS(=O)(=O)c2cc3c(cc2Cl)CCC(=O)N3)cc1Cl -0.101%
O=C1CCc2cc(S(=O)(=O)Nc3cccc(-c4ccccc4)c3)ccc2N1 8.1%
Cc1c(Cl)cccc1NS(=O)(=O)c1cc2c(cc1Cl)CCC(=O)N2 1.15%
O=C1c2ccccc2C(=O)N1C1CCCCC1 3.22%

outcome, inactive:
O=S(=O)(c1ccc2c(c1)OCCO2)N1CCN(S(=O)(=O)c2c(F)cccc2F)CC1
